Measured values taken from PubChem BioAssay (NCATS).
“And” between values parts separate entries of the source, which are not always exact repeats. Identical values can stand only once. Inconclusive results are not listed. Some compounds were tested as several samples or in several runs, with calls that do not always agree. The source made the active and inactive calls. Unless noted, calls come from the whole dose curve; as a rule, active = well fitted curve in the direction sought with a large enough effect; inconclusive = small, poorly fitted or top-dose-only effect, or another doubt; inactive = no such curve, though single readings can be large; an effect the other way counts as inactive or inconclusive.

How the values were obtained:
[1] = test system: MKL-2; test: qHTS assay to identify novel small-molecules to repurpose for Merkel cell carcinoma treatment (AID 1296009); settings: MCC and control cell lines, CellTiter-Glo viability, 72 h; series mostly up to 46 µM; note: nearly all actives have a fitted effect of over 60% in size; note: potency is the fitted concentration of half-maximal effect; for activity change, negative = cytotoxicity: % is set by controls: 0 for no effect and ±100 for the full control effect
Procedure, shortened: (§1)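 Cell viability, measured as CellTiter-Glo luminescence, was normalized between DMSO and no-cell wells. The cells had been exposed to 8- or 11-point compound dilutions for 72 hr at 37 degree celsius.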

[2] = test system: UISO; test: as above; settings: MCC and control cell lines, CellTiter-Glo viability, 72 h; series mostly up to 46 µM
Procedure, shortened: as §1

[3] = test system: WaGa; test: as above; settings: MCC and control cell lines, CellTiter-Glo viability, 72 h; series mostly up to 46 µM
Procedure, shortened: as §1

[4] = test system: C33A; test: Primary qHTS to identify gynecologic anti-cancer compounds using libraries of approved drugs and bioactive compounds (AID 1345084); settings: Gynecologic cancer cell panel viability, ATPlite luminescence, 48 h; series mostly up to 57.5 µM; note: nearly all actives have a fitted effect of over 55% in size; note: potency is the fitted concentration of half-maximal effect; for activity change, negative = cytotoxicity: % is set by controls: 0 for no effect and ±100 for the full control effect
Procedure, shortened: (§2)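 In this quantitative HTS, cell killing is estimated from loss of ATP-dependent luciferase light. Cells see five compound concentrations over a 48 h exposure.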

[5] = test system: CAOV3; test: as above; settings: Gynecologic cancer cell panel viability, ATPlite luminescence, 48 h; series mostly up to 57.5 µM
Procedure, shortened: as §2

[6] = test system: CASKI; test: as above; settings: Gynecologic cancer cell panel viability, ATPlite luminescence, 48 h; series mostly up to 57.5 µM
Procedure, shortened: as §2

[7] = test system: Es-2; test: as above; settings: Gynecologic cancer cell panel viability, ATPlite luminescence, 48 h; series mostly up to 57.5 µM
Procedure, shortened: as §2

[8] = test system: HeLa; test: as above; settings: Gynecologic cancer cell panel viability, ATPlite luminescence, 48 h; series mostly up to 57.5 µM
Procedure, shortened: as §2

[9] = test system: Hek293T; test: as above; settings: Gynecologic cancer cell panel viability, ATPlite luminescence, 48 h, control line for the selectivity index; series mostly up to 57.5 µM
Procedure, shortened: as §2

[10] = test system: JEG-3; test: as above; settings: Gynecologic cancer cell panel viability, ATPlite luminescence, 48 h; series mostly up to 57.5 µM
Procedure, shortened: as §2

[11] = test system: OV90; test: as above; settings: Gynecologic cancer cell panel viability, ATPlite luminescence, 48 h; series mostly up to 57.5 µM
Procedure, shortened: as §2

[12] = test system: PA-1; test: as above; settings: Gynecologic cancer cell panel viability, ATPlite luminescence, 48 h; series mostly up to 57.5 µM
Procedure, shortened: as §2

[13] = test system: SKOV3; test: as above; settings: Gynecologic cancer cell panel viability, ATPlite luminescence, 48 h; series mostly up to 57.5 µM
Procedure, shortened: as §2

[14] = test system: Tov-21-G; test: as above; settings: Gynecologic cancer cell panel viability, ATPlite luminescence, 48 h; series mostly up to 57.5 µM
Procedure, shortened: as §2

[15] = test system: Tov112D; test: as above; settings: Gynecologic cancer cell panel viability, ATPlite luminescence, 48 h; series mostly up to 57.5 µM
Procedure, shortened: as §2

[16] = Drug repurposing screens with cells derived from glioblastoma tumor samples (AID 1345199); settings: GBM patient neurospheres viability, ATP luminescence, 48 h; note: nearly all actives have a fitted effect of over 40% in size; note: potency is the fitted concentration of half-maximal effect; for activity, negative = cell killing: % is set by controls: 0 for no effect and ±100 for the full control effect
Procedure, shortened: (§3)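 Primary testing used CD133+ neurospheres from four GBM patients, seven concentrations, 48 h exposure and ATP-based viability; confirmation added three slower-growing patient lines.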

[17] = test system: astro; test: as above; settings: viability, ATP luminescence, 48 h; series mostly up to 45.9 µM
Procedure, shortened: as §3

[18] = test system: NIH3T3; test: qHTS assay to identify novel small-molecules to repurpose for Merkel cell carcinoma treatment (AID 1296009); settings: MCC and control cell lines, CellTiter-Glo viability, 72 h; at 44.8 µM (top of the series) unless noted; note: nearly all actives have a fitted effect of over 60% in size; note: potency is the fitted concentration of half-maximal effect; for activity change, negative = cytotoxicity: % is set by controls: 0 for no effect and ±100 for the full control effect
Procedure, shortened: as §1

[19] = molecular target: Nuclear receptor subfamily 1 group I member 2 (Rattus norvegicus) (UniProt Q9R1A7); test: qHTS assay for small molecule activators of the rat pregnane X receptor (rPXR) signaling pathway (AID 651751; call rule not given here; note: 0% is about no effect); settings: rPXR reporter cells, luciferase (One-Glo), 24 h
Chain of Nuclear receptor subfamily 1 group I member 2 (Rattus norvegicus) (Q9R1A7 whole entry, looked up): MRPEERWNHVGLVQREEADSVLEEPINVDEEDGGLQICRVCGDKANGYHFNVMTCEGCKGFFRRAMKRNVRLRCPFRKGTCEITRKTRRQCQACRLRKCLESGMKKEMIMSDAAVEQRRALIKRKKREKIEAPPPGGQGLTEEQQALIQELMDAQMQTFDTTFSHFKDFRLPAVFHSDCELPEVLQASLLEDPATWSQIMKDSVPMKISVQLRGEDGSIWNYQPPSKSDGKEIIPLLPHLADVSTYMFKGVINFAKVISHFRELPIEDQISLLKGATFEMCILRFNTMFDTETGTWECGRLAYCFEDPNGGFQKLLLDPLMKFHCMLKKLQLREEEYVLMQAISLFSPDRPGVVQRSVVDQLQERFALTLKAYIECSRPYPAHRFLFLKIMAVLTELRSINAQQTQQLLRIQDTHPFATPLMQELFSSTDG

[20] = at 45.9 µM (top of the series), tumour line B
[21] = at 45.9 µM (top of the series), tumour line D
[22] = at 46.1 µM (top of the series), tumour line C
[23] = at 46 µM (top of the series), tumour line A

CN1CCN(CC(=O)N2c3ccccc3C(=O)Nc3cccnc32)CC1
inactive: activity change, negative = cytotoxicity [1] 15.9% [at 4.84 µM] | activity change, negative = cytotoxicity [2] 0.833% [at 4.84 µM] | activity change, negative = cytotoxicity [3] 4.82% [at 4.84 µM] | activity change, negative = cytotoxicity [4] -17.4% [at 6.55 µM] | activity change, negative = cytotoxicity [5] 6.09% [at 6.55 µM] | activity change, negative = cytotoxicity [6] 7.9% [at 6.55 µM] | activity change, negative = cytotoxicity [7] 2.19% [at 6.55 µM] | activity change, negative = cytotoxicity [8] 1.94% [at 6.55 µM] | activity change, negative = cytotoxicity [9] 3.74% [at 6.55 µM] | activity change, negative = cytotoxicity [10] -2.67% [at 6.55 µM] | activity change, negative = cytotoxicity [11] 8.92% [at 6.55 µM] | activity change, negative = cytotoxicity [12] 18.1% [at 6.55 µM] | activity change, negative = cytotoxicity [13] 8.94% [at 6.55 µM] | activity change, negative = cytotoxicity [14] 7.44% [at 6.55 µM] | activity change, negative = cytotoxicity [15] -0.53% [at 6.55 µM] | activity, negative = cell killing [16, 20] -1.68% | activity, negative = cell killing [16, 21] -4.29% | activity, negative = cell killing [16, 22] 9.11%

NC/C=C/C(=O)O
inactive: Potency [1] | Potency [2] | Potency [3] | Potency [4] | Potency [5] | Potency [6] | Potency [7] | Potency [8] | Potency [9] | Potency [10] | Potency [11] | Potency [12] | Potency [13] | Potency [14] | Potency [15] | activity, negative = cell killing [16, 20] -2.84% | activity, negative = cell killing [16, 21] -13.4% | activity, negative = cell killing [16, 23] -7.07% | activity, negative = cell killing [16, 22] -22.1% | Potency [17]

CCN(CC)CC(=O)Nc1c(C)cccc1C
inactive: Potency [1] | outcome [18] | Potency [2] | Potency [3] | Potency [4] | Potency [5] | Potency [6] | Potency [7] | Potency [8] | Potency [9] | Potency [10] | Potency [11] | Potency [12] | Potency [13] | Potency [14] | Potency [15] | activity, negative = cell killing [16, 20] -12.8% | activity, negative = cell killing [16, 23] 16.4% | activity, negative = cell killing [16, 22] -29.2%

NC(=Nc1ccccc1)Nc1ccccc1
active: Potency ([16]; tumour line A) 25.1 µM
inactive: Potency [1] | outcome [18] inactive [at 92 µM] | Potency [2] | Potency [3] | Potency [4] | Potency [5] | Potency [6] | Potency [7] | Potency [8] | Potency [9] | Potency [10] | Potency [12] | Potency [13] | Potency [14] | Potency [15] | activity, negative = cell killing [16, 20] -2.03% | activity, negative = cell killing [16, 21] -11.9% | activity, negative = cell killing [16, 22] 5.57% | activity, negative = cell killing ([16]; at 91.6 µM (top of the series), tumour line B) -24.2% | activity, negative = cell killing ([16]; at 91.6 µM (top of the series), tumour line D) -23% | activity, negative = cell killing ([16]; at 99.2 µM (top of the series), tumour line C) 19% | Potency [17] | max response [19] -0.275% and 5.17%
14.1 µM (active) and inactive: Potency [11]

CCc1c(C)[nH]c2c1C(=O)C(CN1CCOCC1)CC2 (stereo unspecified)
active: Potency [1] 9.44 µM
inactive: outcome [18] | Potency [2] | Potency [4] | Potency [5] | Potency [6] | Potency [7] | Potency [8] | Potency [9] | Potency [10] | Potency [11] | Potency [12] | Potency [13] | Potency [14] | Potency [15] | activity, negative = cell killing ([16]; at 20 µM (top of the series), tumour line C) -3.97% | activity, negative = cell killing ([16]; at 21.2 µM (top of the series), tumour line B) -15.8% | activity, negative = cell killing ([16]; at 21.2 µM (top of the series), tumour line D) 1.91% | Potency [17]
